Assay outcomes: PubChem, National Center for Advancing Translational Sciences (NCATS)
In the library only some 12% were active in any assay of this set; here they are far more common.
AmpC detergent = qHTS Inhibitors of AmpC Beta-Lactamase (assay with detergent) | AmpC hydrolysis of nitrocefin, absorbance 480 nm, 0.01% Triton | Potency, µM (series often up to 114 µM), hits mostly inhibitors | hit rate 0.041% among 370,000 | AID 485294, 2010; note: nearly all actives have a fitted effect of over 25% in size
Target sequence (P00811 whole entry, looked up): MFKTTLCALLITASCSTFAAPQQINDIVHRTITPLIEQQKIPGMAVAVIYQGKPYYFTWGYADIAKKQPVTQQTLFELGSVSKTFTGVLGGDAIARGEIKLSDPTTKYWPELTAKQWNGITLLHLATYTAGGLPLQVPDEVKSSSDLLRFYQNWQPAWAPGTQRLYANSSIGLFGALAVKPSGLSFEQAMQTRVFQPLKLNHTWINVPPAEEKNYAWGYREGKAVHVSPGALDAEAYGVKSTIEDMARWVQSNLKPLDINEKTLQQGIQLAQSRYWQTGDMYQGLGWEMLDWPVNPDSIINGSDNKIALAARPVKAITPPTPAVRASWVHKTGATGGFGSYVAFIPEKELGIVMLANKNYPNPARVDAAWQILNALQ
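AmpC (5.3 nM in the dispensed reagent) in 20 mM phosphate pH 7.0 with 0.01% (detergent screen) or 0.0001% Triton X-100 was preincubated with compounds for 15 min at room temperature. Nitrocefin was then added from an 800 uM solution, and hydrolysis was followed at 480 nm.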
Pf growth 48h = Primary qHTS for delayed death inhibitors of the malarial parasite plastid, 48 hour incubation; hit rate 5.9% among 310,000; Potency, µM (series often up to 28.7 µM), most hits filed as inhibitors; AID 504832, 2011; P. falciparum luciferase growth in erythrocytes, 48 h
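Luminescence readout; reporter = integrated firefly luciferase in P. falciparum. RBC culture at 2% hematocrit, 0.1% parasitemia final, 37 C/5% CO2; decreased signal taken as growth inhibition.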
Sm TGR block = qHTS Assay for the Inhibitors of Schistosoma Mansoni Peroxiredoxins | AID 485364, 2010 | Potency, µM (highest dose often 114 µM), usual class: inhibitors | hit rate 3% among 360,000 | purified TGR, DTNB reduction, TNB absorbance 405 nm; note: nearly all actives have a fitted effect of over 60% in size
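TGR 20 nM + NADPH 100 uM (dispensed conc.), cpd preinc 15 min RT; start with NADPH (500 uM addition) then DTNB (15 mM addition). Kinetic TNB absorbance, 405 nm filter. Four-parameter Hill fit across titration.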
AmpC no deterg = qHTS Inhibitors of AmpC Beta-Lactamase (assay without detergent); P00811; AmpC nitrocefin hydrolysis, absorbance 480 nm, 0.0001% Triton; Potency, µM (doses to about 57.1 µM), usual class: inhibitors; hit rate 0.52% among 330,000; note: nearly all actives have a fitted effect of over 20% in size
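AmpC (5.3 nM in the dispensed reagent) in 20 mM phosphate pH 7.0 with 0.01% (detergent screen) or 0.0001% Triton X-100 was preincubated with compounds for 15 min at room temperature. Nitrocefin was then added from an 800 uM solution, and hydrolysis was followed at 480 nm.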
SARS PLpro yeast = qHTS of Yeast-based Assay for SARS-CoV PLP; S. cerevisiae expressing SARS-CoV PLpro, growth rescue; Potency, µM (doses to about 32.9 µM), most hits filed as activators; hit rate 0.19% among 330,000; calls by dose curve; note: nearly all actives have a fitted effect of over 55% in size
Pf growth 96h = Primary qHTS for delayed death inhibitors of the malarial parasite plastid, 96 hour incubation. P. falciparum luciferase reporter growth, 96 h. Potency, µM (highest dose often 28.7 µM), actives largely listed as inhibitors. hit rate 6.9% among 320,000
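Two parasite generations (96 h, 37 C, 5% CO2) of compound exposure in infected erythrocytes (0.05% parasitemia, 2% hematocrit). Luciferase-reporter P. falciparum; decreased luminescence indicates inhibited growth, aimed at apicoplast-acting delayed death.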
Large screens that a line does not name were inactive; ! = repeats disagree. Unless noted, calls come from the whole dose curve; as a rule, active = well fitted curve in the direction sought with a large enough effect; inconclusive = small, poorly fitted or top-dose-only effect, or another doubt; inactive = no such curve, though single readings can be large; an effect the other way counts as inactive or inconclusive.

O=C(Nc1ccc(NC(=O)c2sc3ccccc3c2Cl)cc1Cl)c1ccco1	none
Cc1ccc2c(c1)N/C(=C(\C=C(/Cl)[N+](=O)[O-])[N+](=O)[O-])N2	Pf growth 48h inconclusive, Sm TGR block 8.9µM
CCOc1ccccc1-c1nnc(SCc2ccc(Cl)cc2)o1	none (no result: Pf growth 48h, AmpC no deterg, SARS PLpro yeast, Pf growth 96h)
COc1c(C)cc(C(=O)C2CCCN(Cc3cccc(O)c3)C2)cc1C (centres undefined)	Pf growth 48h 11.7µM, SARS PLpro yeast inconclusive
CCN1CCN(c2cc3c(cc2F)c(=O)c(S(=O)(=O)c2cc(C)cc(C)c2)cn3CC)CC1	none (no result: Pf growth 48h, AmpC no deterg, SARS PLpro yeast, Pf growth 96h)
COc1cc(/C=C/c2ccc3cccc(O)c3n2)cc(Cl)c1OC	Pf growth 96h 3.7µM
COc1ccc(C2c3c(ncn(CCCO)c3=N)Oc3ccc4ccccc4c32)cc1 (centres undefined)	Pf growth 48h 11.7µM, Pf growth 96h inconclusive
COc1ccc(Cn2c(N)c(C(=O)NCc3ccco3)c3nc4ccccc4nc32)cc1	Pf growth 48h inconclusive, Pf growth 96h inconclusive
COc1ccc(C(=O)c2c[nH]c3ccccc23)cc1	Pf growth 96h inconclusive (no result: AmpC no deterg, SARS PLpro yeast)
COc1ccc(CC(=O)OCC(=O)c2c[nH]c3ccccc23)cc1	Pf growth 48h 8.3µM
COc1cc2nc(C(C)(C)C)oc(=O)c2cc1OC	none
CC(C)(C)CC(C)(C)c1ccc(O)c(-n2nc3ccccc3n2)c1	Pf growth 48h inconclusive (no result: AmpC detergent, Sm TGR block, AmpC no deterg, SARS PLpro yeast)
Cc1ccc2oc(-c3cc(NC(=O)CC(C)C)ccc3Cl)nc2c1	AmpC detergent inconclusive (no result: Pf growth 48h, AmpC no deterg, SARS PLpro yeast, Pf growth 96h)
C=CCNC(=O)c1ccc(N(Cc2ccc(Cl)cc2)S(C)(=O)=O)cc1	AmpC detergent inconclusive
C/C(=C\c1ccccc1)CN1CCN(Cc2ccc(C)o2)C(CCO)C1 (centres undefined)	Pf growth 48h inconclusive, Pf growth 96h 2.08µM
CCc1cc(C(=O)N2CCc3c([nH]c4ccccc34)C2c2ccc(OC)cc2F)no1 (centres undefined)	Pf growth 96h inconclusive
Cc1ccc(C(C)NC(=O)c2cc3cc(Br)ccc3oc2=N)cc1 (centres undefined)	Pf growth 48h inconclusive
CCOc1ccc(-c2c(C)nn3c(C)c(C(=O)NCCc4ccc(C)cc4)cnc23)cc1OCC	none (no result: Pf growth 48h, AmpC no deterg, SARS PLpro yeast, Pf growth 96h)
COC(=O)[C@@]1(Cc2ccc(F)cc2)[C@H]2c3cc(C(=O)N(C)C)n(CCc4ccccn4)c3C[C@H]2CN1C(=O)c1ccccc1	Pf growth 48h 2.62µM, Pf growth 96h 3.29µM
COc1ccc(/C=C/C(=O)Nc2sc(C)c(C)c2C(=O)O)cc1	none (no result: Pf growth 48h, AmpC no deterg, SARS PLpro yeast, Pf growth 96h)
Cc1oc(-c2ccc(Cl)cc2)nc1CS(=O)CC(=O)NCCc1ccccc1 (centres undefined)	Sm TGR block 22µM (no result: Pf growth 48h, AmpC no deterg, SARS PLpro yeast, Pf growth 96h)
COC(=O)[C@@]1(Cc2ccc(OC)cc2)[C@H]2c3cc(C(=O)N4CCCC4)n(Cc4ccc(C)o4)c3C[C@H]2CN1C(=O)c1ccccc1	AmpC detergent inconclusive, Pf growth 48h inconclusive, Pf growth 96h 2.08µM
O=C(COC(=O)c1cc([N+](=O)[O-])ccc1NCCO)Nc1cccc(S(=O)(=O)N2CCCC2)c1	AmpC detergent inconclusive, Pf growth 48h inconclusive, AmpC no deterg 32µM, Pf growth 96h inconclusive
CCOc1cccc(N2C(=O)CC(N3CCC(C(N)=O)(N4CCCCC4)CC3)C2=O)c1 (centres undefined)	AmpC detergent inconclusive, Sm TGR block 44.7µM (no result: Pf growth 96h)
COC(=O)c1ccccc1NC(=O)c1cc([N+](=O)[O-])nn1Cc1ccccc1	AmpC detergent inconclusive, Pf growth 96h 0.657µM
COc1ccc(N(C(=O)Cn2nnc3ccccc32)C2(C(=O)NC3CCCC3)CCCCC2)cc1	Pf growth 48h 13µM, Pf growth 96h 13µM
NS(=O)(=O)c1cccc(NC(=O)Nc2ccccc2)c1	Pf growth 48h 2.1µM
CC(=O)c1cccc(N(C(=O)Cn2nnc3ccccc32)C(C(=O)NCc2ccccc2)c2ccc(F)cc2)c1 (centres undefined)	none (no result: Pf growth 48h, AmpC no deterg, SARS PLpro yeast, Pf growth 96h)
Cc1cc[n+](Cc2ccccc2)cc1	Pf growth 48h 3.7µM, Pf growth 96h 9.28µM
COc1ccc(-c2cc(C(=O)Oc3ccc(C#N)cc3)no2)cc1	none (no result: Pf growth 48h, AmpC no deterg, SARS PLpro yeast, Pf growth 96h)
Cc1sc2nc(C3CCCCC3)nc(SCC(=O)N3CC(=O)Nc4ccccc43)c2c1C	Pf growth 48h inconclusive, Pf growth 96h 4.65µM
CCCC[N+]12C3C[C@H](C4[C@H](O)[C@]5(C[C@@H]41)c1ccccc1N(C)[C@@H]35)[C@H](CC)[C@H]2O (some centres undefined)	Pf growth 48h 13µM, Pf growth 96h inconclusive
O=C(c1ccccc1)N1CCc2cc(CNS(=O)(=O)c3ccccc3Cl)ccc21	none (no result: Pf growth 48h, AmpC no deterg, SARS PLpro yeast, Pf growth 96h)
CN(CC(=O)NCc1ccccc1Cl)S(=O)(=O)c1ccc2c(c1)c(=O)n(C)c(=O)n2C	none (no result: Pf growth 48h, AmpC no deterg, SARS PLpro yeast, Pf growth 96h)
Cn1c(SCC(=O)N2c3ccccc3Sc3ccccc32)nc2ccccc21	AmpC detergent inconclusive, Pf growth 48h inconclusive, Pf growth 96h inconclusive
CCOC(=O)c1ccc(NC(=O)c2csnn2)cc1	none (no result: Pf growth 48h, AmpC no deterg, SARS PLpro yeast, Pf growth 96h)
COc1ccc(NC(=O)c2nn(C)c(=O)c3ccccc23)cc1S(=O)(=O)Nc1ccccc1Cl	none
Cc1c(Cl)cccc1NC(=O)Nc1ccn(C)n1	Pf growth 96h inconclusive
CC(C)(C)c1ccc(C(=O)NC(=S)NNC(=O)c2cccs2)cc1	AmpC detergent inconclusive, Pf growth 96h inconclusive
O=C(CNC(=O)c1ccccc1O)N/N=C/c1cc(Br)ccc1OC(=O)/C=C/c1ccco1	Pf growth 48h inconclusive, Sm TGR block inconclusive, AmpC no deterg 3.2µM, Pf growth 96h 8.3µM
CNc1nc(NCc2ccccc2)c2ccccc2n1	AmpC detergent inconclusive, Pf growth 48h 1.2µM, Pf growth 96h inconclusive
COc1ccc(C(=O)Cn2c(C(=O)/C=C/c3ccccc3)nc3ccccc32)cc1	Pf growth 48h 10.4µM (no result: Pf growth 96h)
CNS(=O)(=O)c1cccc(C(=O)NCC2(N3CCCCC3)CCCCC2)c1	none
Cc1ccc(OC(=O)CCC(=O)Nc2ccc(S(=O)(=O)Nc3cc(C)on3)cc2)cc1	none
COc1cccc(C(=O)C2CCCN(Cc3cccc(C)n3)C2)c1 (centres undefined)	Pf growth 48h 2.94µM, Pf growth 96h inconclusive
